{"source": "PubChem BioAssay AID686979", "about": "(National Center for Advancing Translational Sciences (NCATS), 2013)", "note": "Where “and” joins values, the source holds several entries; their conditions need not be identical. Equal entries are not always repeated. Screen size: about 420,000 compounds; about 50,000 (12%) were called active. About 26% were inconclusive and are not listed. Only a selection was taken, and actives are over-represented in it overall. Values without a mark were called inactive. Calls follow the shape of the dose curve; as a rule, active = well fitted inhibition curve with a large enough effect; inconclusive = small, poorly fitted or top-dose-only effect; inactive = flat fitted curve, though single readings scatter. % is scaled to controls: 0 for no effect and ±100 for the full control effect; potency is read from the fitted curve at half-maximal effect."}
{"assay": "qHTS for Inhibitors of human tyrosyl-DNA phosphodiesterase 1 (TDP1): qHTS in cells in presence of CPT; also: nearly all actives have a fitted effect of over 55% in size", "settings": "chicken DT40 Tdp1-/-;hTDP1 cells + 20 nM CPT, ATP luminescence, 48 h; series mostly up to 46.2 µM; activity change, negative = growth inhibition: at the top concentration", "method_in_brief": "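Chicken DT40 Tdp1-/- cells complemented with human TDP1, 400 cells/well, exposed to compounds plus 20 nM camptothecin for at least 48 h at 37 C; viability read as ATP content by CellTiter-Glo luminescence.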"}
{"smiles": "COC(=O)N1C(c2ccccc2)C1c1ccccc1", "note": "(stereo unspecified)", "activity change, negative = growth inhibition": "1.25%"}
{"smiles": "CCOC(=O)C(O)(c1ccc(N=Cc2ccccc2O)c(C)c1)C(F)(F)F", "note": "(stereo unspecified)", "activity change, negative = growth inhibition": "-6.07%"}
{"smiles": "ClCCN(CCCl)c1ccc(C=Nc2ccc(/C=C/c3ccnc4ccccc34)cc2)cc1", "Potency": "10 µM (active)"}
{"smiles": "OCC#CC[N+]1(CC#Cc2ccccc2)CCCC1", "activity change, negative = growth inhibition": "-6.84%"}
{"smiles": "CCCOC(=O)C1C2c3ccccc3C(c3ccccc32)C1C(=O)O", "note": "(stereo unspecified)", "activity change, negative = growth inhibition": "1.5%"}
{"smiles": "C[C@@H]1C[C@@H]2O[C@H]2/C=C\\C=C\\C(=O)Cc2c(Cl)c(O)cc(O)c2C(=O)O1", "Potency": "0.0411 µM (active)"}
{"smiles": "O=C(Nc1cccc(OC(=O)N2CCCCC2)c1)N1CCOCC1", "activity change, negative = growth inhibition": "-15.1%"}
{"smiles": "O=C(CCN1CCCCC1)NCC(=O)Nc1ccc(Br)cc1C(=O)c1ccccc1", "Potency": "18.4 µM (active)"}
{"smiles": "CCN1c2nc3c(C)cccn3c(=O)c2CC2(C(=O)N(C)C(=O)N(C)C2=O)C1C", "note": "(stereo unspecified)", "activity change, negative = growth inhibition": "0.865%"}
{"smiles": "N[C@H](C(=O)O)c1cc(=O)[nH]o1", "activity change, negative = growth inhibition": "-1.29%"}
{"smiles": "Cc1cc(C(=O)OCC(=O)Nc2c(F)cccc2F)c(C)n1C1CC1", "activity change, negative = growth inhibition": "1.17%"}
{"smiles": "CN(Cc1cccc2ncccc12)C(=O)c1cnn(-c2nccc(-c3ccccc3F)n2)c1C1CC1", "Potency": "5.17 µM (active)"}
{"smiles": "COc1ccccc1C(=O)N[C@@H]1c2ccccc2C2(CCN(Cc3nc(C(C)C)cs3)CC2)[C@H]1O", "Potency": "2.06 µM (active)"}
{"smiles": "CCOP(=O)(OCC)C(NC(=O)NC)C(N)=O", "note": "(stereo unspecified)", "activity change, negative = growth inhibition": "1.31%"}
{"smiles": "CCOC(=O)c1cccc(C2=C(CNC(=O)c3ccncc3)[C@H]3CC[C@@H](C2)N3Cc2ccccc2)c1", "activity change, negative = growth inhibition": "-27.1%"}
{"smiles": "c1cncc(CNCCc2c[nH]c3ccccc23)c1", "activity change, negative = growth inhibition": "-21.5%"}
{"smiles": "c1ccc2c(c1)[I+]c1ccccc1-2", "Potency": "33.5 nM (active) and 15.8 nM (active) and 79.4 nM (active)"}
{"smiles": "CC/C(=N\\NC(=O)c1ccccc1O)c1c(O)n(Cc2ccccc2)c(=O)[nH]c1=O", "Potency": "inactive"}
{"smiles": "O=C(O)COc1ccccc1/C=C1\\C(=O)NC(=O)N(CCC2=CCCCC2)C1=O", "activity change, negative = growth inhibition": "18.2%"}
{"smiles": "COc1ccc(-n2c(-c3ccccc3)nc3ccccc3c2=O)cc1", "Potency": "18.4 µM (active)"}
{"smiles": "Nc1ccc(C(=O)N/N=C2/CN3CCC2CC3)cc1", "activity change, negative = growth inhibition": "1.97%"}
{"smiles": "O=c1[nH]c2ccccc2n1C1CCN(C(c2ccnc3ccccc23)c2nnnn2Cc2ccccc2)CC1", "note": "(stereo unspecified)", "Potency": "20.6 µM (active)"}
{"smiles": "CN(C)P(=S)(Nc1ccccc1)C(Cl)(Cl)Cl", "note": "(stereo unspecified)", "activity change, negative = growth inhibition": "-3.66%"}
{"smiles": "COc1ccccc1NC(=O)N1C[C@@H]2C[C@@H](C1)c1cccc(=O)n1C2", "activity change, negative = growth inhibition": "1.17%"}
{"smiles": "Cc1cc(-c2ccc(N)c(C)c2)ccc1N", "activity change, negative = growth inhibition": "-21.4%"}
{"smiles": "CC[N+]1(C)CCCC(OC(=O)C(O)(c2ccccc2)c2ccccc2)C1", "note": "(stereo unspecified)", "activity change, negative = growth inhibition": "-22.2%"}
{"smiles": "O=c1c2ccccc2nc(-c2ccccc2)n1-c1ccccn1", "activity change, negative = growth inhibition": "-16.3%"}
{"smiles": "c1cc2c(cc1[C@H]1OC[C@H]3[C@@H]1CO[C@@H]3c1ccc3c(c1)OCO3)OCO2", "activity change, negative = growth inhibition": "-10.6%"}
{"smiles": "COc1cc(-n2c(=S)[nH]c3ccc(C)cc3c2=O)c(Cl)cc1Cl", "Potency": "8.2 µM (active)"}
{"smiles": "CN1CCN(C(=O)O[C@@H]2c3nccnc3C(=O)N2c2ccc(Cl)cn2)CC1", "activity change, negative = growth inhibition": "6.19%"}
{"smiles": "CCOP(=O)(OCC)C(NC(=O)c1ccc(C)cc1)C(Cl)(Cl)Cl", "note": "(stereo unspecified)", "activity change, negative = growth inhibition": "18.9%"}
{"smiles": "CC[N+]1(CCOC(=O)C(O)(c2ccccc2)c2ccccc2)CCCCC1", "activity change, negative = growth inhibition": "3.37%"}
{"smiles": "COc1ccc(-c2cc(NC=O)c3ncc(-c4cc(OC)c(OC)c(OC)c4)n3c2)c(OC)c1", "Potency": "0.58 µM (active)"}
{"smiles": "CC(Cc1cccs1)NCc1ccc(Cl)cc1", "note": "(stereo unspecified)", "activity change, negative = growth inhibition": "-21%"}
{"smiles": "Cc1cccc(-n2c(C)nc3cc(C(=O)N4CCC5(CC4)OCCO5)ccc32)c1", "Potency": "20.6 µM (active)"}
{"smiles": "COC12CC[C@@]3(C[C@@H]1C(C)(O)C(C)(C)C)[C@H]1Cc4ccc(O)c5c4[C@@]3(CCN1CC1CC1)[C@H]2O5", "note": "(stereo partly specified)", "Potency": "24.1 µM (active)"}
{"smiles": "O=C(CCCn1c(=O)[nH]c2cc(Cl)ccc2c1=O)N1CCC2(CC1)OCCO2", "activity change, negative = growth inhibition": "-18.1%"}
{"smiles": "O=C1CC(=O)N(Cc2ccccc2)C(=O)N1CCCCCCN1C(=O)CC(=O)N(Cc2ccccc2)C1=O", "activity change, negative = growth inhibition": "20.6%"}
{"smiles": "O=C(O)CCn1cc(C=C2C(=O)NC(=S)NC2=O)c(-c2cccc(Br)c2)n1", "activity change, negative = growth inhibition": "1.42%"}
{"smiles": "CCOCCc1c(O)[nH]c(=S)[nH]c1=O", "activity change, negative = growth inhibition": "-0.279%"}
{"smiles": "COc1ccc(CNC(=O)c2cc3c(-c4ccccc4F)nn(C)c3s2)c(OC)c1", "Potency": "4.11 µM (active)"}
{"smiles": "CCN1C[C@]2(COC)C(O)C[C@H](OC)[C@@]34C5C[C@]6(O)C(OC)C(O)[C@](OC(C)=O)(C5C6OC(=O)c5ccccc5)C(C(OC)C23)C14", "note": "(stereo partly specified)", "activity change, negative = growth inhibition": "-7.7%"}
{"smiles": "O=C1C2CCN(CC2)C1(CO)CO", "Potency": "2.66 µM (active)"}
{"smiles": "CCCCn1c(O)c(C(CC)=NCc2ccco2)c(=O)[nH]c1=O", "activity change, negative = growth inhibition": "-6.03%"}
{"smiles": "CC(=O)Cc1ccc(OC(C)C)cc1", "activity change, negative = growth inhibition": "-0.0899%"}
{"smiles": "COc1ccc(CCn2c(O)c(C=NC3CC3)c(=O)[nH]c2=O)cc1OC", "activity change, negative = growth inhibition": "-22.4%"}
{"smiles": "c1cc2c(c(NC3=NCCCS3)c1)CCCC2", "activity change, negative = growth inhibition": "-5.68%"}
{"smiles": "CN1CCC(OC(=O)c2cccc(F)c2)CC1", "activity change, negative = growth inhibition": "-5.62%"}
{"smiles": "C=CCSSCC=C", "activity change, negative = growth inhibition": "-2.1%"}
{"smiles": "c1ccc(CCCCN2CCC(c3ccccc3)CC2)cc1", "Potency": "16.8 µM (active) and 23.1 µM (active)"}
{"smiles": "COc1cccc(-c2nc3ccc(N4CCN(C)CC4)cc3[nH]2)c1", "activity change, negative = growth inhibition": "-18.1%"}
{"smiles": "O=c1[nH]c(O)c(C=Nc2cc(F)cc(F)c2)c(=O)[nH]1", "activity change, negative = growth inhibition": "1.21%"}
{"smiles": "CN(C)C(=O)Oc1cc(=O)n2c3c(cccc13)CCC2", "activity change, negative = growth inhibition": "-1.55%"}
{"smiles": "CC(=O)c1c(O)c(C)c(O)c(Cc2c(O)c3c(c(C(=O)/C=C/c4ccccc4)c2O)OC(C)(C)C=C3)c1O", "Potency": "29.9 µM (active)"}
{"smiles": "N[C@@H](Cc1c[nH]c2ccccc12)c1nnc(SCc2c(F)cccc2Cl)o1", "activity change, negative = growth inhibition": "-13%"}
{"smiles": "CN(C)S(=O)(=O)c1cc(C(=O)N2CCC(C(=O)O)(c3ccccc3)CC2)ccc1Cl", "activity change, negative = growth inhibition": "7.77%"}
{"smiles": "CCC1(CC(C)c2ccccc2)C(=O)NC(=O)NC1=O", "note": "(stereo unspecified)", "activity change, negative = growth inhibition": "-0.717%"}
{"smiles": "COC(=O)C1=C(c2cc3ccccc3o2)C[C@@H]2CC[C@H]1N2C(=O)NC1CCCCC1", "Potency": "18.4 µM (active)"}
{"smiles": "C1CC[C@H]([C@@]23C[C@H](C[C@H]4CCCN[C@H]42)[C@@H]2CCCCN2C3)NC1", "activity change, negative = growth inhibition": "-5.16% [at 9.04 µM]"}
{"smiles": "C=CCN(CC=C)C(=O)Nc1ccc(OCC)cc1", "activity change, negative = growth inhibition": "12.3%"}
{"smiles": "CN1CC[C@H](c2c(O)cc(O)c3c(=O)cc(-c4ccccc4Cl)oc23)[C@H](O)C1", "Potency": "0.0944 µM (active)"}
{"smiles": "ClC(Cl)(Cl)c1ccccc1", "activity change, negative = growth inhibition": "-17.5%"}
{"smiles": "CCOc1ccc(C2SCC(=O)Nc3c2c(C)nn3C2CCOC(C)(C)C2)cc1", "note": "(stereo unspecified)", "activity change, negative = growth inhibition": "-14.3%"}
{"smiles": "COC(=O)C1=C(c2ccc(OCc3ccccc3)cc2)C[C@@H]2CC[C@H]1N2C(=O)NCc1cccc(F)c1", "Potency": "25.9 µM (active)"}
{"smiles": "CC(C)N(CC#CCC1(O)c2ccccc2-c2ccccc21)C(C)C", "activity change, negative = growth inhibition": "-13.8%"}
{"smiles": "CN(C)c1cccc(C(=O)Nc2nc3ccc(S(=O)(=O)NC(C)(C)C)cc3s2)c1", "Potency": "10.3 µM (active)"}
{"smiles": "COc1cc(C(=O)N2Cc3ccc(Br)cc3-n3nncc3C2)cc(OC)c1OC", "activity change, negative = growth inhibition": "-22.5%"}
{"smiles": "CCCCCCN=C(CC)c1c(O)n(CCCC)c(=O)[nH]c1=O", "Potency": "14.6 µM (active)"}
{"smiles": "O=C(COc1ccccc1Cl)Nc1ccc2nc(SCC(=O)N3CCCC3)sc2c1", "Potency": "20.6 µM (active)"}
{"smiles": "Cc1ccc(P(=S)(c2ccc(C)o2)N2CCOCC2)o1", "activity change, negative = growth inhibition": "-13.2%"}
{"smiles": "O=C1/C(=C\\c2ccc3c(c2)OCO3)N2CCC1CC2", "activity change, negative = growth inhibition": "-25.1%"}
{"smiles": "C=Cn1ccnc1P(=S)(c1cc(N(CC)CC)ns1)c1nccn1C=C", "activity change, negative = growth inhibition": "-23.1%"}
{"smiles": "COc1ccc2[nH]c3c(c2c1)CCN[C@H]3C", "activity change, negative = growth inhibition": "5.04%"}
{"smiles": "C/C=C/CC1(CC)C(=O)NC(=S)NC1=O", "activity change, negative = growth inhibition": "0.869%"}
{"smiles": "COc1cc([C@@H]2c3cc4c(cc3[C@H](OC(C)=O)[C@H]3COC(=O)[C@H]23)OCO4)cc(OC)c1OC", "Potency": "0.0794 µM (active)"}
{"smiles": "CN(C)C(=O)Oc1ccc(OCc2cccc[n+]2C)cc1", "activity change, negative = growth inhibition": "10.1%"}
{"smiles": "OC(CNC1CCCCC1)c1ccccc1", "note": "(stereo unspecified)", "activity change, negative = growth inhibition": "-3.92%"}
{"smiles": "COc1ccc(-c2nc(CS(=O)CC(=O)N3CCC4(CC3)OCCO4)c(C)o2)cc1", "note": "(stereo unspecified)", "activity change, negative = growth inhibition": "-11.2%"}
{"smiles": "c1cc2c(cc1CCNC1CCCCCC1)OCO2", "activity change, negative = growth inhibition": "-19.6%"}
{"smiles": "CC1CC=CCC12C(=O)NC(=S)NC2=O", "note": "(stereo unspecified)", "activity change, negative = growth inhibition": "-9.4%"}
{"smiles": "O=c1[nH]c(=O)n(Cc2ccccc2)c(O)c1/C=N/Nc1c(F)c(F)c(F)c(F)c1F", "activity change, negative = growth inhibition": "-13.6%"}
{"smiles": "CNC(=S)N/N=C1\\C2CN3CCN(C2)CC1(c1ccccc1)C3", "activity change, negative = growth inhibition": "-7.02%"}
{"smiles": "C[C@H]1CN([C@@H](C)CO)C(=O)CCCn2nncc2CO[C@H]1CN(C)C(=O)Oc1ccccc1", "activity change, negative = growth inhibition": "-12.4%"}
{"smiles": "COC(=O)C1=C(c2cccc(OCc3ccccc3)c2)C[C@@H]2CC[C@H]1N2C(=O)NNCc1ccccc1", "Potency": "20.6 µM (active)"}
{"smiles": "CC1=C2C(=O)C3C(CC=C4CC(OC5OC(O)C(O)C(O)C5CO)CCC43C)C2CCC12OC1CC(C)CNC1C2C", "note": "(stereo unspecified)", "activity change, negative = growth inhibition": "2.43%"}
{"smiles": "Cc1nc2nc(C)c(CCC(=O)N3CCC4(CC3)OCCO4)c(C)n2n1", "activity change, negative = growth inhibition": "-1.59%"}
